Measurements published in PubChem BioAssay AID652071 (NMMLSC, 2013).
The source made the active and inactive calls. How the calls were made is not given here.

Experiment: yeast cytosolic pH changes via V-ATPase – S. cerevisiae, pHLuorin, powder set 4, dose response (AID 652071)
Conditions: S. cerevisiae pHLuorin cytosolic pH fluorescence; series mostly up to 100 µM; response change, sign ambiguous: at the top concentration

Response change, sign ambiguous, inactive:
CN(C)C(=O)c1cccc(C(=O)Nc2ccccc2N2CCCCC2)c1 -8.64%
CC(=O)N1CCN(c2ccccc2NC(=O)c2ccc(C(N)=O)o2)CC1 0%
CC(=O)N1CCN(c2ccccc2NC(=O)c2cncc(C)n2)CC1 -20.8%
Cc1cccc(C(=O)Nc2ccccc2N2CCN(C)CC2)n1 -22.4%
CN1CCN(c2ccccc2NC(=O)c2cc(C#N)ccn2)CC1 11.9%
O=C(Nc1ccccc1N1CCCCC1)c1ccc(Cl)o1 -19.9%
CN1CCN(c2ccccc2NC(=O)c2occc2-c2ccccc2)CC1 0.05%
CC(=O)N1CCN(c2ccccc2NC(=O)c2ccc(Br)o2)CC1 15%
CN1CCN(c2ccccc2NC(=O)c2cccc(S(C)(=O)=O)c2)CC1 1.86%
CC(=O)N1CCN(c2ccccc2NC(=O)c2cccc(C(N)=O)c2)CC1 -43%
CC(=O)N1CCN(c2ccccc2NC(=O)c2cncc(N)n2)CC1 13.1%
CC(=O)N1CCN(c2ccccc2NC(=O)c2cccc(Cl)n2)CC1 16.4%
CC(=O)N1CCN(c2ccccc2NC(=O)c2cc(C(F)(F)F)ccn2)CC1 8.23%
CC(=O)N1CCN(c2ccccc2NC(=O)c2cccc(CC#N)c2)CC1 -0.81%
CN1CCN(c2ccccc2NC(=O)c2ccc(Br)o2)CC1 2.63%
CC(=O)N1CCN(c2ccccc2NC(=O)c2ccc(C(F)(F)F)o2)CC1 4.7%
Cc1ccc(C(=O)Nc2ccccc2N2CCN(C)CC2)o1 -17.8%
COCc1ccc(C(=O)Nc2ccccc2N2CCN(C)CC2)o1 17.8%
CN1CCN(c2ccccc2NC(=O)c2cccc(S(=O)(=O)N(C)C)c2)CC1 14.1%
CN(C)S(=O)(=O)c1cccc(C(=O)Nc2ccccc2N2CCCCC2)c1 -24.9%
CC(=O)N1CCN(c2ccccc2NC(=O)c2cccc(CS(C)(=O)=O)c2)CC1 13.3%
CS(=O)(=O)Cc1cccc(C(=O)Nc2ccccc2N2CCCCC2)c1 7.01%
COCc1ccc(C(=O)Nc2ccccc2N2CCCCC2)o1 -30.8%
CN1CCN(c2ccccc2NC(=O)c2cccc(Br)n2)CC1 18.4%
O=C(Nc1ccccc1N1CCCCC1)c1ccc(-c2ccccc2)o1 4.4%
O=C(Nc1ccccc1N1CCCCC1)c1cncc(Cl)n1 -28.4%
Cc1ccc(C(=O)Nc2ccccc2N2CCCCC2)o1 -65.7%
O=C(Nc1ccccc1N1CCCCC1)c1cc(Cl)ccn1 -24.7%
O=C(Nc1ccccc1N1CCCCC1)c1cccc(Br)n1 -14.9%
O=C(Nc1ccccc1N1CCOCC1)c1ccc(Cl)o1 -7.94%
CC(=O)N1CCN(c2ccccc2NC(=O)c2ccc(C)o2)CC1 14.7%
CN1CCN(c2ccccc2NC(=O)c2ccc(C(N)=O)o2)CC1 -14.2%
Cc1cccc(C(=O)Nc2ccccc2N2CCCCC2)n1 -33.3%
CC(=O)N1CCN(c2ccccc2NC(=O)c2cccc(C(=O)N(C)C)c2)CC1 24.7%
CN1CCN(c2ccccc2NC(=O)c2ccc(C(C)(C)C)o2)CC1 -20.7%
